Assay results taken from PubChem BioAssay AID686979 (National Center for Advancing Translational Sciences (NCATS), 2013).
Where “and” joins values, the source holds several entries; their conditions need not be identical. Equal entries are not always repeated. About 50,000 (12%) of roughly 420,000 compounds were called active. About 26% were inconclusive and are not listed. The call rests on the fitted dose curve; in most records, active means well fitted inhibition curve with a large enough effect; inconclusive means small, poorly fitted or top-dose-only effect; inactive means flat fitted curve, though single readings scatter. For the sample, actives were picked, then their nearest neighbours and some compounds at random. Where a structure was tested more than once in an assay, its records may differ in their call.

Test: qHTS for Inhibitors of human tyrosyl-DNA phosphodiesterase 1 (TDP1): qHTS in cells in presence of CPT; further: nearly all actives have a fitted effect of over 55% in size
Details: chicken DT40 Tdp1-/-;hTDP1 cells + 20 nM CPT, ATP luminescence, 48 h; series mostly up to 46.2 µM; activity change, negative = growth inhibition: at the top concentration
Outline: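 Chicken DT40 Tdp1-/- cells stably complemented with human TDP1 were seeded at 400 cells/well in medium containing 20 nM camptothecin, exposed to pin-transferred compounds, and grown at 37 °C for at least 48 hr. Viability was read as ATP luminescence.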
On the % scale 0 is the no-effect control and ±100 the full control effect; potency means the concentration at half of the fitted maximal effect.

SMILES	activity change, negative = growth inhibition	Potency
COc1ccc(OCCNS(=O)(=O)Cc2ccccc2)cc1	-12% (inactive)	–
CNC(=O)CN1C(=O)NC(c2ccccc2)(c2ccccc2)C1=O	-0.402% (inactive)	–
O=C(CN1CCN(S(=O)(=O)c2cccc(Cl)c2)CC1)N1CCCCC1	-12.1% (inactive)	–
O=C(CCNC(=O)c1ccc(Br)cc1)NCCCc1ccccc1	-23.6% (inactive)	–
COc1ccc(NS(=O)(=O)c2cc(NC(=O)c3ccc(S(=O)(=O)N(C)C)cc3)ccc2N2CCOCC2)cc1	-1.24% (inactive)	–
N#Cc1c(NC(=O)CCCl)sc2c1CCCCC2	–	18.4 µM (active)
COc1ccc(N2CCN(C(=O)c3ccc4c(Cl)c5c(nc4c3)CCCC5)CC2)cc1	–	inactive and 20.6 µM (active)
CC(C)(C)NC(=O)COC(=O)c1cc(Cl)ccc1[N+](=O)[O-]	3.17% (inactive)	–
Cc1cc2c(cc1S(=O)(=O)CCC(=O)NCc1ccccc1)OCC(=O)N2	5.34% (inactive)	–
CCOc1ccc(N(C)S(=O)(=O)c2cnc[nH]2)cc1	0.234% (inactive)	–
Cc1cccc(C)c1-n1nnnc1C1(C)CCC(=O)N1CCOc1ccccc1 (centres undefined)	-22.9% (inactive)	–
CC(=O)NCCNC(=O)c1cc(-c2cccc3ccccc23)nc2ccccc12	-3.86% (inactive)	–
CCOCCCn1c(SCC(=O)Nc2ccc(CC)cc2)nc2ccccc2c1=O	–	14.6 µM (active)
CCC(C)NC(=O)c1ccc(N2CCC3(CC2)OCCO3)c([N+](=O)[O-])c1 (centres undefined)	-25.4% (inactive)	–
Cn1c(=O)c(=O)n(C)c2cc(S(=O)(=O)NCCN3CCN(c4ccccc4F)CC3)ccc21	0.149% (inactive)	–
O=c1c2ccccc2ncn1/N=C/c1ccccc1	-6.74% (inactive)	–
COC(=O)c1cnc(Nc2cc(C)ccc2OC)c2ccccc12	1.61% (inactive)	–
Cc1ccc(-n2cnc3ncnc(-c4ccccc4)c32)cc1	24.9% (inactive)	–
O=C(NC(=S)N1CCc2ccccc21)c1ccco1	20.5% (inactive)	–
CC1=C(C(=O)Nc2cccc(C(=O)NCC(C)c3ccccc3)c2)SCCO1 (centres undefined)	–	16.4 µM (active)
Cn1cc(S(=O)(=O)N2CCN(c3ccc(F)cc3)CC2)c(=O)n(C)c1=O	1.72% (inactive)	–
N#C/C(C(=O)N1CCOCC1)=C1/SC(Cc2ccc(F)cc2)C(=O)N1c1ccccc1 (centres undefined)	10.3% (inactive)	–
COc1ccc(-n2c(O)c(C=NCC(c3ccco3)N3CCCC3)c3ccccc3c2=O)cc1OC (centres undefined)	-27.4% (inactive)	–
COc1ccc(N=Nc2ccc(O)c(P(=O)(c3ccccc3)c3ccccc3)c2)cc1	-16.4% (inactive)	–
CCOc1cc(C2C(C(=O)c3ccco3)=C(O)C(=O)N2Cc2ccccc2)ccc1O (centres undefined)	4.89% (inactive)	–

SMILES	activity change, negative = growth inhibition	Potency
CN1OC[C@@H]2CN[C@H](c3ccc(-c4ccccc4)cc3)C[C@@H]21	-7.22% (inactive)	–
O=S(=O)(NC1CC1)c1ccc(Cl)cc1	16.8% (inactive)	–
O=C(Nc1cccc2ccccc12)c1onc2c1CCCC2	–	10.3 µM (active)
Cc1cccc(OCC(=O)Nc2ccccc2F)c1	-10.9% (inactive)	–
COC(=O)c1ccc(C(=O)NC2CC(C)(C)Cc3c2cnn3-c2ccc(F)cc2)nc1 (centres undefined)	–	1.84 µM (active)
O=c1[nH]oc(O)c1-c1ncc(C(F)(F)F)cc1Cl	7.03% (inactive)	–
CCN1CCN(C(=O)c2cc3cc4ccc(OC)cc4nc3s2)CC1	28.6% (inactive)	–
O=C(CO/N=C/c1ccc(OC(F)F)cc1)NCc1ccc(F)cc1	-2.12% (inactive)	–
COc1cc(OC)c2c(-c3cccc(-c4cccc(N)c4)c3)cc(=O)oc2c1	–	4.61 µM (active)
CCOC(=O)c1c(-c2ccccc2)oc2ccc(OCC(=O)NN)cc12	-3.23% (inactive)	–
COc1cc(NC(=O)c2cc3ccc4cccnc4c3[nH]2)cc(OC)c1OC	3.24% (inactive)	–
COC(=O)C1=C(N)Oc2c(oc(CO)cc2=O)C1c1c(F)cccc1Cl (centres undefined)	-3.14% (inactive)	–
COc1cc(N=Cc2c(O)[nH]c3ccccc23)cc(OC)c1OC	–	20.6 µM (active)
CN(C)S(=O)(=O)c1cc(NC(=O)CN2C(=O)NC3(CCCc4ccccc43)C2=O)ccc1Cl (centres undefined)	–	16.4 µM (active)
CC(C)c1ccc(OCC(O)CN2CCN(c3ccccn3)CC2)cc1 (centres undefined)	–	25.9 µM (active)
CC(C)c1ccc(NC(=O)C2CCCN(S(=O)(=O)c3cccnc3)C2)cc1 (centres undefined)	–	16.4 µM (active)
CC(Nc1nc(N2CCN(CCO)CC2)nc2ccccc12)c1ccccc1 (centres undefined)	14.8% (inactive)	–
Cn1c(=O)c2c(ncn2CCc2ccccc2)n(C)c1=O	1.78% (inactive)	–
COc1cccc(Cn2c(=O)c(CCc3ccccc3)nc3cnc(N(C)C)nc32)c1	-20.6% (inactive)	–
C=CCn1c(=O)n(C)c2c(=O)n(C)c(=O)n(C)c21	22.4% (inactive)	–
COCc1c(C(=O)N/N=C\c2cccnc2)nnn1-c1nonc1N	0.229% (inactive)	–
O=C(CSc1nnc(SCc2ccc(F)cc2)s1)Nc1ccc(C(=O)O)cc1	-15.4% (inactive)	–
Cc1ccc(C)c(S(=O)(=O)c2nnn3c2nc(N2CCOCC2)c2sccc23)c1	–	23.1 µM (active)
Cc1ccc(S(=O)(=O)N2CCCC2CO)cc1 (centres undefined)	-0.712% (inactive)	–
O=C(Nc1nnc([C@H]2C[C@H](O)[C@@H](CO)O2)s1)c1cccc(Cl)c1	-16.4% (inactive)	–

SMILES	activity change, negative = growth inhibition	Potency
CC(C)C(=O)NC(C)c1nnc2n1CCN(Cc1cccc3ncccc13)CC2 (centres undefined)	24.6% [at 9.04 µM] (inactive)	–
CCC(CC)c1nnc(NC(=O)C2=COCCO2)s1	11.4% (inactive)	–
COc1ccc(CCn2cc3c(c2-c2ccc(Br)cc2)c(=O)n(C)c(=O)n3C)cc1OC	–	23.1 µM (active)
NC(=O)COc1ccccc1C(=O)NC12CC3CC(CC(C3)C1)C2	23.2% (inactive)	–
O=C(c1ccc(Cl)cc1)n1nc(-c2cccnc2)nc1NCc1ccc(F)cc1	-17.8% (inactive)	–
COCCOC(=O)C1=C(C)NC(=O)NC1c1ccc(Cl)cc1 (centres undefined)	-24.5% (inactive)	–
CC(C)Oc1cc(F)ccc1-c1cc(C(=O)Nc2cccc(Cl)c2)[nH]n1	–	18.4 µM (active)
Cc1ccc(NC(=O)N2CCC(C(=O)NCc3ccc(F)cc3)CC2)cc1	-17.6% (inactive)	–
CCCCC(CCCC)c1ccc(C=Nc2ccc(/C=C/c3ccnc4ccccc34)cc2)cc1	–	17.8 µM (active)
COC(=O)C[C@@H]1C=C[C@@H](NS(=O)(=O)c2cccc(OC)c2)[C@@H](CO)O1	3.28% (inactive)	–
COC(=O)Nc1ccc(S(=O)(=O)Nc2cc(OC)nc(OC)n2)cc1	3.17% (inactive)	–
COc1cc(CCC(=O)N2CCN(c3ccccc3Cl)CC2)cc(OC)c1OC	–	11.6 µM (active)
COc1cc(NS(=O)(=O)c2ccc(N/C=C(\C=O)c3nc4cc(Cl)ccc4o3)cc2)nc(OC)n1	-24.7% (inactive)	–
O=C(COc1ccccc1F)Nc1nc(-c2ccccn2)cs1	–	5.17 µM (active)
CC(=O)Oc1cc2c(C(=O)NCCN3CCOCC3)c(C)oc2c2ccccc12	–	18.4 µM (active)
C=CCc1c(C)nc2cc(-c3ccccc3)[nH]n2c1=O	-22.6% (inactive)	–
C[C@H](CO)N1C[C@H](C)[C@@H](CN(C)C(=O)c2cnccn2)Oc2ncc(Br)cc2C1=O	–	inactive
COc1ccc(NC(=O)c2cc(-c3ccc(C)o3)nc3ccccc23)cc1	-27.5% (inactive)	–
COC(=O)c1ccc(CSc2nncn2C)cc1	-22% (inactive)	–
C/C(=N\Nc1ccc(S(N)(=O)=O)cc1[N+](=O)[O-])c1cccs1	-4.25% (inactive)	–
COc1ccc(/C=C(/NC(=O)c2ccco2)C(=O)Nc2ccc(C(C)=O)cc2)cc1	6.29% (inactive)	–
CC1CN(C2CCCCC2)c2nc3c(c(=O)n(C)c(=O)n3C)n2C1 (centres undefined)	-29.8% (inactive)	–
Cc1ccc(NS(=O)(=O)c2c(C)[nH]c(C)c2C(=O)N2CCCCC2)c(C)c1	-27% (inactive)	–
CCN(CC)CCCN=Cc1c(O)n(-c2ccc(C)cc2)c(=O)c2ccccc12	2.69% (inactive)	–
COc1ccc(CCNC(=O)C(=O)NCc2ccccc2C)cc1OC	10.3% (inactive)	–

SMILES	activity change, negative = growth inhibition	Potency
O=C(NN=Cc1ccc(N2CCOCC2)cc1)c1cc2ccccc2cc1O	-27.4% (inactive)	–
O=C(CN1C(=O)c2ccccc2S1(=O)=O)NC1CCCCC1	1.06% (inactive)	–
CC(=O)c1ccc(N2CCN(CC(O)c3ccccc3)CC2)cc1 (centres undefined)	20.2% (inactive)	–
COc1ccccc1C(=O)N1C(CC(=O)Nc2ccccc2C)C(=O)NC2CCCCC21 (centres undefined)	-19% (inactive)	–
Cc1ccc(S(=O)(=O)N(C)C)cc1NC(=O)COC(=O)/C=C/c1cccs1	-18.7% (inactive)	–
Cc1ccc(C(=O)N(CC(=O)NC2CCCC2)c2ccc(F)cc2)s1	-1.84% (inactive)	–
Oc1c(C(c2ccc(F)cc2)N2CCN(Cc3ccccc3)CC2)sc2nc(-c3ccco3)nn12 (centres undefined)	-26.3% (inactive)	–
COc1cc2c(cc1OC)CC(=O)N(CCCN(C)C[C@H]1Cc3cc(OC)c(OC)cc31)CC2	1.31% (inactive)	–
CCNC(=O)C1CCCN(C(=O)c2cc(F)ccc2C)CC1 (centres undefined)	-17.5% (inactive)	–
Cc1nc2ccccn2c(=O)c1NC(=O)c1cccs1	2.74% (inactive)	–
CCCCNC(=O)CSc1nc2ccc(NC(=O)CSc3nnc(COc4ccccc4C)n3C)cc2s1	-23.5% (inactive)	–
CC(=O)N/C(=C/c1ccc(Cl)cc1)C(=O)NCCc1c[nH]c2ccccc12	-13.8% (inactive)	–
CCc1nnc(NS(=O)(=O)c2ccc(NC(=O)c3cccc(OC(F)(F)C(F)F)c3)cc2)s1	6.34% (inactive)	–
Cc1nn(-c2ccc(N3CCCCC3)nn2)c(C)c1CCC(=O)NCc1ccccc1F	-16% (inactive)	–
COC(=O)c1ccc(NS(=O)(=O)c2cc3c4c(c2)C(C)C(=O)N4CCC3)cc1 (centres undefined)	-7.26% (inactive)	–
COC(=O)c1c(NC(=O)COc2ccc(Cl)cc2Cl)sc2c1CC(C)(C)NC2(C)C	–	7.31 µM (active)
COc1ccc(C2CC(=O)Oc3ccc(C(C)(C)C)cc32)cc1 (centres undefined)	3.87% (inactive)	–
COc1cc(NS(=O)(=O)c2ccccc2)ccc1-n1nc(C)cc1C	-9.7% (inactive)	–
O=C(CSc1nnc(-c2ccncc2)o1)Nc1cccc(Cl)c1	0.739% (inactive)	–
OC(c1nc2ccc(F)cc2[nH]1)C(O)c1nc2ccc(F)cc2[nH]1 (centres undefined)	1.53% (inactive)	–
O=C(NCCCn1ccnc1)c1cc2c(s1)CCCC2	-6.43% (inactive)	–
CCc1nnc(SCc2cccc(F)c2)nc1CC	-1.89% (inactive)	–
Cc1ccc(C)c(S(=O)(=O)Nc2cccc(-n3cnnn3)c2)c1	-20.1% (inactive)	–
COc1ccc(CC(=O)NC2CCSc3ccccc32)cc1OC (centres undefined)	-18.5% (inactive)	–
